The whole screen tested about 65,000 compounds, of which fewer than 10 were called active.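 The calls were made as follows: active = at 10 µM dose, initial 340 nm absorbance at least 2 fold that of control wells; inactive = change under 2 fold.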 A selection follows.

This assay is described as follows: A340 optical interference by library compounds – biochemical, MLSMR library, data from PS, PMK, MK assays, artefact control, profiling panel (AID 708).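 Also: initial absorbance extrapolated from kinetic A340 decline of NADH oxidation.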 The settings on record: compound absorbance at 340 nm, fold over control; at 10 µM; stronger effect = higher value.
As for `N#Cc1c(N)n(CCOC(=O)c2ccc(Cl)cc2)c2nc3ccccc3nc12`, the fold change is 1.01 (inactive).

Regarding `CCc1cc(=O)oc2cc(C)cc(OC(C)C(=O)O)c12` (stereo not drawn), the fold change is 1.04 (inactive). In the case of `O=c1[nH]nc(CSCc2ccccc2Cl)[nH]1` it was 1.04 (inactive); in that of `Cn1c(=O)n(C)c2cc(CNc3ccc(N4CCOCC4)c(C(=O)O)c3)ccc21`, 1 (inactive). Consider `O=C(Cn1c(=O)sc2ccccc21)Nc1ccc2c(c1)OCCO2`, for which the fold change was 1.01 (inactive). In the case of `Cc1ccc(S(=O)(=O)NCc2cn3ccsc3n2)c(C)c1` it was 0.97 (inactive); in that of `CCOc1ccc(OCC)c(NC(=O)C(NS(=O)(=O)c2ccc3c(c2)oc(=O)n3C)C(C)C)c1` (stereo not drawn), 0.97 (inactive); in that of `COCC(C)N=CC1=C(O)CC(C)(C)CC1=O` (stereo not drawn), 0.95 (inactive). For the molecule `NC(=O)CSc1c[nH]c2ccccc12`, the fold change was 1.01 (inactive). In the case of `COc1ccc(NC(C)=O)cc1NC(=O)CN1CCN(c2ccccn2)CC1` it was 0.97 (inactive). In the case of `CCN1CCN(c2ncnc3c2oc2nc(C)c4c(c23)CC(C)(C)OC4)CC1` it was 0.99 (inactive); in that of `COc1ccc2nc(NC(=O)c3ccc(Br)s3)sc2c1`, 1.1 (inactive); in that of `CCOC(=O)c1c(N)c(C#N)nn1-c1ccccc1C(=O)OC`, 1 (inactive). For `Cc1nnc(SCc2cc(=O)[nH]c(N3CCN(Cc4ccccc4)CC3)n2)s1` the value was 1.01 (inactive); for `O=C(Nc1ccccc1)c1cccnc1Nc1ccccc1`, 1.1 (inactive); for `CCN(Cc1nc2ccccc2c(=O)[nH]1)Cc1cc(=O)oc2cc(C)c(C)cc12`, 1.01 (inactive).

As for `CC(C)C(=O)Nc1c(C(=O)c2ccc(F)cc2)oc2ccccc12`, the fold change is 1.11 (inactive).

Regarding `Cc1ccc(S(=O)(=O)NCC(=O)N(CC(=O)NC2CCCCC2)Cc2ccco2)cc1`, the fold change was 0.98 (inactive). For `Cc1ccc(C)c(N2CCN(S(=O)(=O)c3ccc4c(c3)oc(=O)n4C)CC2)c1` the value was 0.98 (inactive). As to `C=CCNc1ncnc2ccc(Br)cc12`, the fold change is 1.1 (inactive). In the case of `O=C(CSc1nnc(-c2cccs2)n1Cc1ccco1)c1ccc2c(c1)OCO2`, the fold change was 1.08 (inactive). For `CC(C)(C)NC(=O)Cn1nnc(-c2ccccc2Cl)n1` the value was 1.03 (inactive); for `ON=C1/C(=N\O)CC2(C/C1=N/O)OCCO2`, 0.99 (inactive); for `COC(=O)CNC(=O)c1ccc2c(c1)S(=O)(=O)c1ccccc1C2=O`, 1.02 (inactive). In the case of `CCOC(=O)c1oc2ccccc2c1NC(=O)c1cccs1` it was 1.02 (inactive); in that of `CC(C)Oc1ccc(C2NC(=O)NC2=O)cc1` (stereo not drawn), 1 (inactive); in that of `O=C(CS(=O)(=O)Cc1ccccc1)Nc1cccnc1`, 1.08 (inactive).

Take `CCOC(=O)c1c(NC(=O)CCC(=O)NCc2ccco2)sc2c1CCCC2`: the fold change is 1.03 (inactive).

Values taken from PubChem BioAssay AID708 (SRMLSC, 2007).
